According to PubChem BioAssay:
A number with no mark means an inactive call. The rule behind the calls is not given here.

target: Pantothenate synthetase (Mycobacterium tuberculosis (strain ATCC 25618 / H37Rv)) (UniProt P9WIL5); experiment: Recombinant Mtb pantothenate synthetase (PanC) inhibitors, coupled enzyme, confirmatory (AID 375); conditions: coupled enzyme assay; at 10 µM, stronger effect = higher value;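 note: 0% = full reaction with vehicle and 100% = no enzyme background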
Sequence (P9WIL5 whole entry, looked up): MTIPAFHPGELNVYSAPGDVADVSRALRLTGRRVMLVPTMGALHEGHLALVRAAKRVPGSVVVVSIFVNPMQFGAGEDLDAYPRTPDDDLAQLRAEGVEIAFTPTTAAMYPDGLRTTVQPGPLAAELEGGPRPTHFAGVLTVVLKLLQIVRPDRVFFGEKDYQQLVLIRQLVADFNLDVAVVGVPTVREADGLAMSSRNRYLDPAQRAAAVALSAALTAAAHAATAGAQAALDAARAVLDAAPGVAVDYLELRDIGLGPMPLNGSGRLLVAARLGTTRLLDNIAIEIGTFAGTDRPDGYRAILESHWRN

| Structure (SMILES) | inhibition [%] |
| --- | --- |
| C=CS(=O)(=O)c1ccc(Oc2ccc(S(=O)(=O)C=C)cc2)cc1 | 10 |
| CC(C[N+](C)(C)C)OC(N)=O (configuration not stated) | 0 |
| O=C(Cn1nnc(-c2ccc(CN3CCOCC3)cc2)n1)NC1CCCCC1 | 12 |
| O=C(Nc1ccccc1)C1=C(O)CC(c2ccoc2)CC1=Nc1ccccc1 (configuration not stated) | 0 |
| O=C(c1cnn2c(C(F)F)cc(C3CC3)nc12)N1CCOCC1 | 1 |
| Nc1scc(-c2ccncc2)c1Cl | 7 |
| COc1ccccc1NC(=O)N(Cc1ccco1)Cc1cc2c(C)ccc(C)c2[nH]c1=O | 0 |
| COc1cccc(C2C3=C(N=C4SCC(=O)N42)c2ccccc2CC3)c1OC (configuration not stated) | 4 |
| Cc1nn(C)c(C)c1NC(=O)CSc1nc(Cc2ccccc2)nc2c1cnn2-c1ccccc1 | 2 |
| OC(CNCC1COc2ccccc2O1)COCc1cccs1 (configuration not stated) | 0 |
| COc1ccc(S(=O)(=O)Nc2cc(C)on2)cc1OC | 0 |
| Cn1c(=O)c2nc(Cl)n(Cc3ccc(Cl)cc3Cl)c2n(C)c1=O | 6 |
| O=c1cc(CSc2nnc(COc3ccc(Cl)cc3)o2)c2ccccc2[nH]1 | 3 |
| Cc1cc(C)c(NC(=O)Cn2cc3c(n2)CCCC3)c(C)c1 | 0 |
| Oc1c(C(c2ccccc2)N2CCc3ccccc3C2)sc2ncnn12 (configuration not stated) | 0 |
| CCC(c1nnnn1C(C)(C)C)N1CCN(C2CCCC2)CC1 (configuration not stated) | 4 |
| Cc1sc2nc(SCC(=O)N3CCN(CCO)CC3)n(-c3ccccc3)c(=O)c2c1C | 6 |
